Screens: PubChem BioAssay, National Center for Advancing Translational Sciences (NCATS)
This is a sample that favours compounds with a hit; in the whole collection about 7.9% have one here.
HT1080NT lethal – kills 2HG-producing HT-1080-NT fibrosarcoma cells; AID 686970; HT-1080-NT fibrosarcoma viability, CellTiter-Glo ATP luminescence, 48 h; Potency, µM (titrated, usually from 46.1 µM), for the others: at the top dose activity, negative = less viability, actives largely listed as cytotoxic; 360,000 tested, 1.6% active;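 note: NT is the 2HG producing partner of a matched IDH1 knockdown line; 0% = DMSO-treated cells and -100% = media-only wells without cells; nearly all actives have a fitted effect of over 55% in size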
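A 48-hour cytotoxicity screen used HT-1080-NT cells plated 2 hours before compound delivery. ATP-based CellTiter-Glo luminescence measured viability, normalized to DMSO and no-cell controls.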
SW480 rereplic – DNA re-replication induction in SW480 cells | SW480 DNA re-replication, Hoechst DNA content imaging, 48 h | Potency, µM (series often up to 46.1 µM), for the others: at the highest dose re-replication activation, hits mostly activators | 340,000 tested, 1.8% active; note: % of control where 0% means no effect; nearly all actives have a fitted effect of over 55% in size
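Per well, 250 cells were exposed to pinned compound for 48 hr. Nuclear DNA was visualised with Hoechst (40 min, 37 C) and total object intensity recorded by fluorescence scanning.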
KB-3-1 tox – kills parental KB-3-1 adenocarcinoma cells | KB-3-1 viability, CellTiter-Glo ATP luminescence, 72 h | Potency, µM (highest dose often 46.1 µM), most hits filed as cytotoxic | 400,000 tested, 1.4% active; note: % is set by controls: 0 for no effect and ±100 for the full control effect; nearly all actives have a fitted effect of over 60% in size
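Cytotoxicity in the drug-sensitive parental line KB-3-1 was scored as loss of CellTiter-Glo luminescence following 72 h incubation with compound. Values come from curve fitting of normalized concentration-response data.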
MCF10A rerep – inducers of DNA re-replication in MCF 10A breast cells; MCF 10A DNA re-replication, Hoechst nuclear intensity, 48 h; Potency, µM (top dose mostly 46.1 µM), for the others: at the top dose activity, positive = re-replication, most hits filed as activators; 350,000 tested, 2.9% active; AID 624296; note: % of control where 0% means no effect; nearly all actives have a fitted effect of over 50% in size
KB-V1 MDR tox – KB-V1 MDR subline cytotoxicity | KB-V1 MDR cells viability, CellTiter-Glo, 72 h | Potency, µM (titrated, usually from 46.1 µM), most hits filed as cytotoxic | 400,000 tested, 3.4% active | AID 1347076; note: % is set by controls: 0 for no effect and ±100 for the full control effect; nearly all actives have a fitted effect of over 60% in size
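qHTS viability screen in drug-selected KB-V1 MDR cells: 72 h compound treatment at 37 degrees C, ATP luminescence end point.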
HT1080 IDH1KD tx – toxicity to HT-1080 IDH1 knockdown cells (counter line). HT-1080 IDH1 knockdown viability, ATP luminescence, 48 h. Potency, µM (top dose mostly 46.1 µM), without a hit: at the highest dose activity, negative = toxicity, hits mostly cytotoxic. 360,000 tested, 2% active. AID 686971;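 note: 0% = DMSO wells and -100% = cell-free medium wells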
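Cytotoxicity counter-line: IDH1KD HT-1080, 48 h, CellTiter-Glo. Curves classed by r2, magnitude and activity.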
Active calls of the source: *; i = inactive; ? = inconclusive; / = not tested or not shown; [ ] = dose if it differs, or a comment. Calls come from the whole dose curve; as a rule, active = well fitted curve in the direction sought with a large enough effect; inconclusive = small, poorly fitted or top-dose-only effect, or another doubt; inactive = no such curve, though single readings can be large; an effect the other way counts as inactive or inconclusive. Potency is the fitted concentration of half-maximal effect.

SMILES	HT1080NT lethal	SW480 rereplic	KB-3-1 tox	MCF10A rerep	KB-V1 MDR tox	HT1080 IDH1KD tx
COc1ccc(NC(=O)c2c(NC(=O)COc3ccc(Cl)cc3)sc3c2CCCCC3)cc1	/	/	i	/	i	/
Cc1nc(NC(=O)c2ccccc2)sc1-c1csc(NCc2ccccc2)n1	-22.5%	-0.5%	i	9.5%	i	-22.2%
COc1ccccc1-n1c(CCC(=O)O)ccc1-c1ccccc1	12.6%	-9.9%	i	0.1%	?	9.5%
CCN(CC)C(=O)Oc1cc(=O)n2c3c(cccc13)CCC2	-4.2%	-5.3%	i	0.8%	16.4µM*	-2.8%
Oc1ccc(-c2csc(-c3c[nH]c4ccccc34)n2)c(O)c1	?	7.3%	18.4µM*	?	?	?
CCNC(=O)NS(=O)(=O)c1cnccc1Nc1cccc(Cl)c1	16.8%	29.1µM*	i	-5.6%	i	15.7%
CCCCOCCCNC(=O)C[C@@H]1C[C@@]2(C(=O)OCC)CCC=C2N(Cc2ccc(Cl)cc2Cl)C1=O	?	/	?	/	18.4µM*	?
CN(C)/C=N/c1nc2c(ncn2C2CC(O)C(CO)O2)c(=O)[nH]1 (stereo not given)	/	/	i	/	i	/
CS(=O)(=O)N1CCc2cc(C(=O)Nc3ccc(S(N)(=O)=O)cc3)ccc21	/	/	i	/	i	/
O=C(O)c1cn(-c2ccccc2)nc1-c1ccc(F)cc1	9.7%	105.9%	i	13µM*	i	20.2%
CCOC(=O)c1c(CSc2ccc(CC)cc2)oc2ccc(O)c(CN(C)C)c12	?	18.4µM*	?	?	?	20.6µM*
CN(C)c1ccc(/C=C2\C=Cc3cc([N+](=O)[O-])ccc32)cc1	/	/	?	/	i	/
CC(C)(C)N(NC(=O)Nc1ccc(Cl)c(Cl)c1)C(=O)c1ccccc1	20.6µM*	-3.3%[9.22 µM]	?	?	23.1µM*	18.4µM*
COn1c2c(c3c4no[n+]([O-])c4ccc31)CCCC2	-0.1%	-0.7%	i	23.5%	i	-8.8%
S=C(NCc1ccco1)N1CCN(c2nc(-c3ccc(Cl)cc3)cs2)CC1	?	3.7%	?	10.7%	i	?
O=c1[nH]c2cc([N+](=O)[O-])cc(Cl)c2c2ccccc12	4.2%	/	i	/	11.6µM*	2.8%
O=C(COc1ccc(Cl)cc1Cl)NC1CC1	7.3%	/	i	/	?	-0.6%
FC(F)(F)c1nc(N2CCCC2)ncc1-c1nnnn1-c1ccccc1	28.6%	10.4%	?	16.1%	2.91µM*	-29.3%
Cc1cccc(C(=S)N2CCOCC2)n1	9.5%	-21.1%	i	3.9%	i	6.1%
N#Cc1c(NC(=O)CSc2nc3ccccc3s2)sc2c1CCCC2	-1.4%	-11.2%	i	?	16.4µM*	-2.5%
CCOC(=O)C1CCCN(C(=O)c2ccc(F)c(Cl)c2)CC1 (stereo not given)	15.7%	/	i	/	i	14.9%
COc1ccc([N+](=O)[O-])cc1NC(=O)C(C)c1ccccc1 (stereo not given)	-8.7%	3.3%	i	?	i	-5.0%
COc1cc(OC)cc(-c2c(-c3cccs3)c3cc(-c4cnc(N)nc4)ccc3n2C)c1	?	?	?	23.1µM*	?	?
O=[N+]([O-])c1cccc(S(=O)(=O)NCCNS(=O)(=O)c2cccc([N+](=O)[O-])c2)c1	/	2.0%	/	0.6%	/	/
O=C1NC2(CCCCC2)C(=O)N1c1ccccc1	10.6%	-2.0%	i	-5.5%	i	3.9%
